Several values for one entry are separate records, joined by “and”; a condition that tells them apart may be missing. Equal entries are not always repeated. Records with an inconclusive call do not appear. More than one record can exist for a structure, and the calls need not agree. Activity calls are given as the source filed them. Unless noted, the call rests on the fitted dose curve; in most records, active means well fitted curve in the direction sought with a large enough effect in the repeat runs; inconclusive means weak or mixed curves; inactive means no such curve, though single readings can be large; an effect the other way counts as inactive or inconclusive.

Assay [1] in a line: qHTS assay to identify small molecule agonists of the RXR signaling pathway - cell viability counter screen (AID 1159529). Further: nearly all actives have a fitted effect of over 50% in size. Further: potency means the concentration at half of the fitted maximal effect. In short, it runs like this: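 HEK 293T RXRa-bla cells, 2% CS-FBS; 5 h settle; cpd 16 h 37 C, 5% CO2; CellTiter-Glo 30 min RT, luminescence. Tetraoctyl ammonium bromide as positive control.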
(In general: qHTS replaces the single test concentration by a dilution series.)

Assay [2] in a line: qHTS assay to identify small molecule antagonists of the retinoid acid receptor (RAR) signaling pathway - cell viability counter screen (AID 1159551). Further: nearly all actives have a fitted effect of over 35% in size. In short, it runs like this:
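Luminescent ATP quantitation (CellTiter-Glo) gave cell viability in C3RL4 cells exposed to test chemicals for 6 h at 37 C alongside 1 uM final retinol.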

A short description of assay [3]: qHTS assay to identify small molecule antagonists of the retinoic acid receptor (RAR) signaling pathway (AID 1159552; further: nearly all actives have a fitted effect of over 50% in size). The method, boiled down:
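Cells of the C3RL4 line were seeded, incubated overnight, then dosed with compounds in DMSO followed immediately by retinol (1 uM final). Six hours later luciferase detection reagent went in; signal was measured after 30 min at RT.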

Assay [4] in a line: qHTS assay to identify small molecule agonists of the retinoic acid receptor (RAR) signaling pathway (AID 1159553). Further: potency means the concentration at half of the fitted maximal effect. The method, boiled down: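 Luminescence from a RARE-driven luciferase reporter in C3RL4 cells served as the read-out, measured after 30 min with detection reagent at room temperature. Compounds in DMSO were applied for 6 hr at 37 C following overnight seeding.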

Assay [5] addresses Luciferin 4-monooxygenase (Photinus pyralis) (UniProt P08659). In words: qHTS assay to identify small molecule inhibitors of firefly luciferase (AID 1224835). Further: nearly all actives have a fitted effect of over 25% in size. Further: potency means the concentration at half of the fitted maximal effect. The method, boiled down: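 Biochemical qHTS: compounds run as interplate titrations against purified firefly enzyme, with D-luciferin and ATP each at its KM concentration. Light output recorded by CCD imaging.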
Assay [6] is described as follows: qHTS assay to identify small molecule agonists of the constitutive androstane receptor (CAR) signaling pathway - cell viability counter screen (AID 1224836). Further: nearly all actives have a fitted effect of over 45% in size. Further: potency means the concentration at half of the fitted maximal effect. In short, it runs like this:
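HepG2-CYP2B6-hCAR, 2500 cells/well, 4 h pre-incubation; cpd 15 conc + PK11195 0.75 uM final; 23 h, 37 C/5% CO2; CellTiter-Fluor, fluorescence.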

The nature of assay [7]: qHTS assay to identify small molecule antagonists of the constitutive androstane receptor (CAR) signaling pathway - cell viability counter screen (AID 1224837). Further: nearly all actives have a fitted effect of over 45% in size. Further: potency means the concentration at half of the fitted maximal effect. The method, boiled down: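 HepG2-CYP2B6-hCAR cells, 2500/well, 4 hr pre-incubation; compound titration, 15 conc.; CITCO 50 nM final; 23 hr, 37 C/5% CO2; CellTiter-Fluor, fluorescence intensity.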
For assay [8], the target named is Nuclear receptor subfamily 1 group I member 3 (Homo sapiens) (UniProt Q14994). As to the kind of experiment: qHTS assay to identify small molecule antagonists of the constitutive androstane receptor (CAR) signaling pathway (AID 1224838).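 Further: HepG2 cells stably expressing hCAR with CYP2B6 luciferase reporter stimulated by CITCO; nearly all actives have a fitted effect of over 40% in size.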 Further: potency means the concentration at half of the fitted maximal effect. In short, it runs like this: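 HepG2-CYP2B6-hCAR cells; 4 h pre-incubation; cpd (15 conc) + CITCO 50 nM final; 24 h, 37 C/5% CO2; ONE-Glo, luminescence.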
Sequence of Nuclear receptor subfamily 1 group I member 3 (Homo sapiens) (Q14994 whole entry, looked up): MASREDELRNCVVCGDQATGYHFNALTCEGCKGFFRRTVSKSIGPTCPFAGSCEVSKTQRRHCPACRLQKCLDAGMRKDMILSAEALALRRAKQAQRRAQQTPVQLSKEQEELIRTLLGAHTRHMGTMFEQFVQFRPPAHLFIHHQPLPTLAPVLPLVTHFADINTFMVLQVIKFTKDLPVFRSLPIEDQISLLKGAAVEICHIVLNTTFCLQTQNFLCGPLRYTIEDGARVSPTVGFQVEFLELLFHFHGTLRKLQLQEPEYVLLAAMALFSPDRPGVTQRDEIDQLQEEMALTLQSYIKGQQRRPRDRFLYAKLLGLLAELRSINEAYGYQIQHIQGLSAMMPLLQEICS

Assay [9] shares this target. As to the kind of experiment: qHTS assay to identify small molecule agonists of the constitutive androstane receptor (CAR) signaling pathway (AID 1224839). Further: nearly all actives have a fitted effect of over 15% in size. Further: potency means the concentration at half of the fitted maximal effect. In short, it runs like this:
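HepG2-CYP2B6-hCAR cells, 2500/well, 4 h pre-incubation; compounds 15 conc.; PK11195 0.75 uM final; 24 h, 37 C/5% CO2; ONE-Glo luciferase read.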

Assay [10] is described as follows: qHTS assay to identify small molecule antagonists of the estrogen related receptor signaling pathway with the pleiotropic PPARgamma coactivator (PGC) from Tox21 10K library - cell viability counter screen (AID 1224840; active means well fitted cell-killing curve with a large enough effect in the repeat runs, not every such curve was filed as active; further: nearly all actives have a fitted effect of over 40% in size; further: potency means the concentration at half of the fitted maximal effect). The method, boiled down:
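PGC/ERR cells, 2,000/well; 6 h pre-incubation 37 C/5% CO2; cpd in DMSO via pin tool; 17.5 h 37 C; CellTiter-Fluor, 30 min; fluorescence.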

The target in assay [11] is Thyrotropin receptor (Homo sapiens) (UniProt P16473). As to the kind of experiment: qHTS assay to identify small molecule agonists of the thyroid stimulating hormone receptor (TSHR) signaling pathway (AID 1224843; calls by dose curve; further: nearly all actives have a fitted effect of over 45% in size; further: potency means the concentration at half of the fitted maximal effect). In short, it runs like this:
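TSHR-HEK293 cells in agonist mode, 30 min room-temperature step, then cAMP measured by competitive HTRF (cAMP-d2 with anti-cAMP cryptate) after 1 h at room temperature. Tested at 15 concentrations in triplicate.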

The nature of assay [12]: qHTS assay to identify small molecule antagonists of the estrogen related receptor (ERR) signaling pathway from Tox21 library - cell viability counter screen (AID 1224834). Further: nearly all actives have a fitted effect of over 30% in size. Further: potency means the concentration at half of the fitted maximal effect. The method, boiled down:
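Fluorescence from CellTiter-Fluor gives the viability read-out, taken 30 min after reagent addition. Before that, ERR cells seeded 6 h earlier were incubated with compounds for 17.5 h at 37 C.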

Assay [13] in a line: qHTS assay to identify small molecule antagonists of the estrogen related receptor (ERR) signaling pathway - cell viability counter screen (AID 1224818). Further: series mostly up to about 46 µM. The method, boiled down: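 Multiplexed counter screen to separate cytotoxic compounds from true ERR modulators. ERR cells received DMSO-dissolved compounds after a 6 h pre-incubation, were exposed 17.5 h at 37 C, then assayed with CellTiter-Fluor fluorescence.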

Assay [14] in a line: qHTS assay to identify small molecule antagonists of the estrogen related receptor signaling pathway with the pleiotropic PPARgamma coactivator (PGC) cell viability counter screen (AID 1224822; further: series mostly up to about 46 µM). The method, boiled down: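 Cells: PGC/ERR, 2,000/well, 1536-well format. Pre-incubation 6 h, 37 C/5% CO2. Compound exposure 17.5 h, 37 C. Detection: CellTiter-Fluor, 30 min, fluorescence.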

Assay [15] in a line: qHTS assay to identify small molecule antagonists of the estrogen related receptor signaling pathway with the pleiotropic PPARgamma coactivator (PGC) from Tox21 10K library (AID 1224841; call rule not given here; further: series mostly up to about 92 µM; actives are mostly falling curves and most rising ones were filed inactive; nearly all actives have a fitted effect of over 50% in size). In short, it runs like this:
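PGC/ERR cell line, 2,000 cells/well; 6 h pre-incubation 37 C/5% CO2; compounds (DMSO) pinned in; 18 h, 37 C; One-Glo, 30 min RT; luminescence.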

The nature of assay [16]: qHTS assay to identify small molecule agonists of the estrogen related receptor signaling pathway with the pleiotropic PPARgamma coactivator (PGC) from Tox21 10K library (AID 1224842). Further: nearly all actives have a fitted effect of over 15% in size. The method, boiled down:
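PGC/ERR reporter cell line, 2,000 cells per well, incubated 6 h at 37 C before 23 nL compound in DMSO was added. After 18 h at 37 C, One-Glo luminescence read following 30 min at room temperature.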

Sequence of Thyrotropin receptor (Homo sapiens) (P16473 whole entry, looked up): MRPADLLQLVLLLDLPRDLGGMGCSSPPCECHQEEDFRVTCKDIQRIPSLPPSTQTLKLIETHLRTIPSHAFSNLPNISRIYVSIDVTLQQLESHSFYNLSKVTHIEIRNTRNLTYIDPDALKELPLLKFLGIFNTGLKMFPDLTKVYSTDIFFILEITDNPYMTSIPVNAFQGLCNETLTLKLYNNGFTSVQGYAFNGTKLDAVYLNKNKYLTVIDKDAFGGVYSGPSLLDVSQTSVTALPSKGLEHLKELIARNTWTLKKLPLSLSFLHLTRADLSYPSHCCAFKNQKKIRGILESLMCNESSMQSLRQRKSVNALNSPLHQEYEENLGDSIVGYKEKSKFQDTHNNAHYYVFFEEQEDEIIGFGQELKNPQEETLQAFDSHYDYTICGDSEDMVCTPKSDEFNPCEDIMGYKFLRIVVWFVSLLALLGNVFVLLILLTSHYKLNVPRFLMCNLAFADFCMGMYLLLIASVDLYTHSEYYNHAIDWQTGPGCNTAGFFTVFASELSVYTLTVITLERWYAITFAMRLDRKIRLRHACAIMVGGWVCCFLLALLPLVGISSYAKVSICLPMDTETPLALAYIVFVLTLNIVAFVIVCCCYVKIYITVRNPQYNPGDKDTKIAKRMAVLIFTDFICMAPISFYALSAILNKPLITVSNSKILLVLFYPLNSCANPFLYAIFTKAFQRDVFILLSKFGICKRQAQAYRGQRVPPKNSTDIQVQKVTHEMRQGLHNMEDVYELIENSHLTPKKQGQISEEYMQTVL
Sequence of Luciferin 4-monooxygenase (Photinus pyralis) (P08659 whole entry, looked up): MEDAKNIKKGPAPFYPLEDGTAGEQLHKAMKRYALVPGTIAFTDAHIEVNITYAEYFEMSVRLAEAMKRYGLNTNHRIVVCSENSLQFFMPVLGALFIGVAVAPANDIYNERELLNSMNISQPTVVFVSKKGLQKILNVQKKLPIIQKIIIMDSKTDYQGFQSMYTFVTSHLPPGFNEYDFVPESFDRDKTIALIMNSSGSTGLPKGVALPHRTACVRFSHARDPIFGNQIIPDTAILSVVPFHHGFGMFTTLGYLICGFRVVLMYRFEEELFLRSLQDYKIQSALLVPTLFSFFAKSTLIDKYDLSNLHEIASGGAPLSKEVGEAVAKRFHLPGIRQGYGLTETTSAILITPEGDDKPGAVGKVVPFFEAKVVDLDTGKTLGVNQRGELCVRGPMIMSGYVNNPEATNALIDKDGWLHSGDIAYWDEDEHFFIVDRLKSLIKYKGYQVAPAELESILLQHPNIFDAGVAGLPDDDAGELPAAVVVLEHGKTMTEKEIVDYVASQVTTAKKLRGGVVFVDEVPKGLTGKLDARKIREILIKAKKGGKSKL

Take `COc1ccc(C(=O)CC(=O)c2ccc(C(C)(C)C)cc2)cc1`: the Potency result in assay [1], in assay [2], in assay [3], in assay [6], in assay [7] and in assay [8] was “inactive” each time. Besides, the Potency result in assay [9], in assay [10] and in assay [11] was “inactive” throughout. Also, the Potency was 58.7 µM (active) and inactive in assay [4]; 13.6 µM (active) and inactive in [5].
For the compound `Cc1cccc([N+](=O)[O-])c1C`, the Potency result in assay [1], in [2], in assay [3], in [4], in [12] and in [5] was “inactive” in each case. The Potency entry in assay [6], in assay [7], in assay [8], in assay [9] and in assay [10] was “inactive” each time.
As for `Cc1c(C(N)=O)cc([N+](=O)[O-])cc1[N+](=O)[O-]`, the Potency entry in [1], in assay [2], in [12], in assay [5], in assay [6] and in [7] was “inactive” each time. Moreover, the Potency entry in assay [8], in assay [9], in assay [10] and in assay [11] was “inactive” each time.
Regarding `CN(C)CCC=C1c2ccccc2CCc2ccccc21`, the Potency in assay [1] is 12.3 µM (active) and 15.5 µM (active) and 13.4 µM (active); in assay [12], 68.6 µM (active) and 48.6 µM (active) and inactive; in assay [8], 48.6 µM (active); in [10], 48.6 µM (active) and inactive. For the same compound, the Potency result in [2], in [13], in [14], in assay [5] and in assay [9] was “inactive” each time.
As for `COC(=O)c1ccccc1`, the Potency entry in [1], in assay [2], in assay [12], in assay [5], in assay [6] and in assay [7] was “inactive” throughout. The Potency entry in [10] and in assay [11] was “inactive” each time.
Turning to `CC(=O)Oc1ccccc1C(=O)Nc1ncc([N+](=O)[O-])s1`, the Potency result in [1], in [3], in [8] and in assay [11] was “inactive” in each case. Also, the Potency in assay [4] was 140 nM (active) and 188 nM (active); in assay [5] it was 1.29 µM (active) and 3.09 µM (active); in assay [6], 19.7 µM (active) and 21.1 µM (active); in assay [7] it was 24.8 µM (active) and 23.7 µM (active); in assay [9], 556 nM (active) and 473 nM (active); in [10] it was 15.7 µM (active) and 23.7 µM (active).
Take `NC=O`: the Potency result in [1], in assay [2], in [3], in assay [4], in assay [5] and in assay [6] was “inactive” each time. The Potency entry in assay [7], in assay [10], in assay [15] and in assay [16] was “inactive” each time.
Take `CC(C)OB(OC(C)C)OC(C)C`: the Potency result in assay [1], in assay [2], in assay [5], in assay [6], in [7] and in assay [8] was “inactive” in each case. Besides, the Potency entry in [9], in [10], in assay [15] and in [16] was “inactive” throughout.
As for `CCCc1c(OCCCCc2nn[nH]n2)ccc(C(C)=O)c1O`, the Potency entry in [1], in assay [2], in assay [5], in assay [6], in assay [7] and in assay [8] was “inactive” each time. Besides, the Potency result in assay [9], in assay [10] and in assay [11] was “inactive” in each case.
In the case of `COc1c(Cl)c(Cl)c(Cl)c(Cl)c1Cl`, the Potency result in assay [1], in assay [2], in assay [5], in [6], in assay [7] and in assay [8] was “inactive” in each case. For the same compound, the Potency entry in [10], in [15], in assay [16] and in assay [11] was “inactive” throughout.
For the compound `c1ccc(Nc2ccccc2)cc1`, the Potency entry in assay [1], in [2], in assay [3], in assay [4], in [6] and in assay [7] was “inactive” in each case. The Potency entry in assay [8], in assay [9], in assay [10], in assay [15], in assay [16] and in assay [11] was “inactive” throughout.
Take `COc1ccccc1/C=C/C=O`: the Potency result in [1], in [2], in assay [5], in assay [6], in [7] and in [10] was “inactive” throughout. The Potency in assay [11] was 31.4 µM (active) and 54.5 µM (active).

Source of the values: PubChem BioAssay (Tox21).
